Only some compounds are listed: those with a hit (about 1.6% of all), similar ones and a draw of the others.
KCNQ2 pot – potentiators of rat KCNQ2 potassium channel; CHO-K1 KCNQ2, FluxOR thallium flux fluorescence; active compounds read high; B-score at 10 µM; actives 0.54% (n = 310,000);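 active = fluorescence ratio B-score at least 3 SD of library B-scores, with initial fluorescence B-score within 3 of them, cut at about 5.3 in these data; same plate scores as AID 2156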;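 also: B-score of peak minus minimum over baseline fluorescence ratio after K+ and Tl+ stimulus; positive B-score means potentiation of KCNQ2 with more thallium influx and brighter signal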
KCNQ2 block – inhibitors of rat KCNQ2 potassium channel | O88943 | CHO-K1 KCNQ2, FluxOR thallium flux, 20 min; active compounds read low | B-score at 10 µM | actives 1.1% (n = 310,000) | AID 2156;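 active = fluorescence ratio B-score at most minus 3 library SDs, with starting brightness B-score within 2 library SDs, cut at about -5.5 in these data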
KCNQ2 block conf – confirmation of rat KCNQ2 potassium channel inhibitors; shares compounds with KCNQ2 block; KCNQ2-expressing cells, thallium flux, inhibition; active compounds read low; activity change, negative = inhibition, % at 10 µM; actives 57% (n = 1,000); AID 493025
KCNQ1 spec – KCNQ2 inhibitor that also affects human KCNQ1 channel; shares compounds with KCNQ2 block; actives 15% (n = 1,000); activity change, negative = inhibition, % at 10 µM; KCNQ1-expressing cells, FluxOR thallium flux fluorescence; active compounds read low; AID 493026;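 active = activity change at least 3 SD of negative controls below their mean in both duplicate wells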;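 also: CHO cells stably transfected with KCNQ1 and depolarized by potassium stimulus; peak minus minimum fluorescence over baseline after thallium addition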
Target sequence (P51787 whole entry, looked up): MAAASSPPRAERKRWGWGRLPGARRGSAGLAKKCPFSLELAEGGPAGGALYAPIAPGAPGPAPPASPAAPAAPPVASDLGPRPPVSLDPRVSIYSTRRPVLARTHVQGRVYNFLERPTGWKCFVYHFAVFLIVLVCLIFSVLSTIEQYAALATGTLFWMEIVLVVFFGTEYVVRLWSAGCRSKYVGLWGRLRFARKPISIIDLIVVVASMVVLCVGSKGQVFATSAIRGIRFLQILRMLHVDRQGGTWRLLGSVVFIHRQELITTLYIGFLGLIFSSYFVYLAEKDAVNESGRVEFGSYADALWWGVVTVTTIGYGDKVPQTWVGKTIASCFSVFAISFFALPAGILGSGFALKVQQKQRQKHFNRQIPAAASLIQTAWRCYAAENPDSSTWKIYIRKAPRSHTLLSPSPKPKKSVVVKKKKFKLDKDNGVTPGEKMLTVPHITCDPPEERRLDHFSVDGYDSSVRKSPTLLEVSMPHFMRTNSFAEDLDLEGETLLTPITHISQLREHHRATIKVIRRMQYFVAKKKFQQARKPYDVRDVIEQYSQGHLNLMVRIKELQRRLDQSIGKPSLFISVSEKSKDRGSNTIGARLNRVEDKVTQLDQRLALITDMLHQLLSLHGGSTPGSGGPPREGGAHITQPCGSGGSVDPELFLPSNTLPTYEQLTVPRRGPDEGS
CHO parental ctr – KCNQ2 inhibitor counter-screen hit in parental CHO cells; activity change, % at 10 µM; AID 493029; shares compounds with KCNQ2 block; thallium flux counter-screen; active compounds read low; actives 14% (n = 1,000)
KCNQ2 patch conf – blocks rat KCNQ2 current in automated patch clamp; shares compounds with KCNQ2 block; KCNQ2-expressing cells; calls only at 10 µM; actives 49% (n = 550); AID 588531
Hits are given with their value; 0 = inactive; - = not tested or not shown; + = active, no number. Unless noted, no rule for the calls is given here.

SMILES	KCNQ2 pot	KCNQ2 block	KCNQ2 block conf	KCNQ1 spec	CHO parental ctr	others
O=C(Nc1ccccc1N1CCCCC1)c1cc(S(=O)(=O)N2CCOCC2)ccc1Cl	0	-9	-28%	0	0	KCNQ2 patch conf=+
Cc1[nH]n(-c2ccccc2)c(=O)c1Sc1ccc(Cl)cc1	0	0	-	-	-
COc1ccc(Cl)cc1C(=O)Nc1ccccc1N1CCCCC1	0	-7.5	-32%	0	0	KCNQ2 patch conf=0
Cc1ccccc1C(=O)NNC(=O)c1cccn1C	-	0	-	-	-
CCOC(=O)C1=C(C)N(c2ccccc2)C(=O)/C1=C\c1cccs1	-	0	-	-	-
Cc1cc(NCCCn2ccnc2)n2nc(C)c(-c3ccccc3)c2n1	-	0	-	-	-
COc1ccc(NC(=O)CCCN2C(=O)C3CC=CCC3C2=O)cc1 (centres undefined)	0	0	-	-	-
Cc1c(Br)c([N+](=O)[O-])nn1CCCC(=O)NC(C)c1ccccc1 (centres undefined)	-	0	-	-	-
COCCn1nnnc1C(c1ccc(OC)c(OC)c1)N1CCN(C(=O)c2ccco2)CC1 (centres undefined)	0	0	-	-	-
Cc1ccc(N(CC(=O)NCc2ccco2)C(=O)CNS(=O)(=O)c2ccccc2)c(C)c1	0	0	-	-	-
C/C(=N\Nc1nc(N2CCCCCC2)nc(N2CCCCCC2)n1)c1ccccc1	0	-9.2	-28%	0	0	KCNQ2 patch conf=+
CC(C)NC(=S)Nc1ccc2cn[nH]c2c1	-	0	-	-	-
C=CCn1c(=O)c(C(=O)NCc2ccccc2Cl)c(O)c2ccccc21	0	-7.1	0	0	0
Nc1ccccc1C(=O)Nc1cccc2ccccc12	-	0	-	-	-
Cc1ccc(O)c(-n2nc3ccccc3n2)c1	0	0	-	-	-
O=C(CCNc1ccc(Cc2ccncc2)cc1)c1cccc([N+](=O)[O-])c1	-	0	-	-	-
O=C1Nc2ccc(Cl)cc2[C@@](C#CC2CC2)(C(F)(F)F)O1	0	0	-	-	-
CC(O)CNCCCOc1cccc(C(F)(F)F)c1 (centres undefined)	0	0	-	-	-
CCOC(=O)c1cnc2c(F)ccc(F)c2c1Sc1ccccc1	0	-7.6	0	0	0
O=C(CCC1CCCCC1)NCCN1C2=NC[C@H](Cc3ccc(O)cc3)N2C[C@H]1Cc1ccc(O)cc1	0	0	-	-	-
O=C(CCNc1cccc(F)c1)c1cccc([N+](=O)[O-])c1	0	-6.7	0	0	0
O=C(C1CCN(S(=O)(=O)c2cccc3cccnc23)CC1)N1CCCCC1	0	0	-	-	-
Cc1cc(C)c(C2=Nn3c(C)nnc3SC2C)cc1C (centres undefined)	-	0	-	-	-
CC(=O)c1ccc(OCC(O)CN2CCN(S(=O)(=O)c3c(C)c(C)cc(C)c3C)CC2)cc1 (centres undefined)	-	0	-	-	-
Cn1nc(C(F)(F)F)c(/C=N/OC(=O)c2ccccc2)c1SCc1ccc(Cl)cc1	-	0	-	-	-
SMILES	KCNQ2 pot	KCNQ2 block	KCNQ2 block conf	KCNQ1 spec	CHO parental ctr	others
COc1ccccc1C(=O)Nc1ccccc1SC(=O)c1ccccc1OC	-	0	-	-	-
COc1c(/C=N/Nc2ccc(C(=O)O)cc2)c(CCN(C)C(C)=O)cc2c1OCO2	0	0	-	-	-
O=C(Nc1cccc(-c2csc(Nc3cccc(C(F)(F)F)c3)n2)c1)c1ccccc1	0	0	-	-	-
CC(Oc1cccc(Cl)c1)C(=O)Nc1ccccc1N1CCCCC1 (centres undefined)	0	-7.1	0	0	0
COc1cccc(OC)c1C(=O)Nn1c(-c2cccs2)nc2ccccc2c1=O	0	-9.2	0	0	0
CN1CCN(Cn2cc(/C=C/C(=O)c3ccccc3)c3ccccc32)CC1	0	-9.2	-34%	0	0	KCNQ2 patch conf=+
Cc1ccc(-c2nnc(N3CCN(C(=O)COc4ccccc4)CC3)c3ccccc23)cc1	0	-7.6	-27%	0	0	KCNQ2 patch conf=+
CCOC(=O)N1CCC(NC(=O)CSCc2nc(-c3ccc(OC)cc3)oc2C)CC1	-	0	-	-	-
CC(NC(=O)/C(C#N)=C/c1ccc(OCC(=O)O)cc1)c1ccccc1 (centres undefined)	-	0	-	-	-
COc1ccc(-c2cc(C(=O)N3CCOCC3)c3cc(C)ccc3n2)cc1	0	-7.2	-31%	0	0	KCNQ2 patch conf=+
O=C(/C=C/c1ccc(Cl)cc1)N(c1ccccn1)C1CCCCC1	0	-8.14	-44.0%	-35.0%	-34.0%	KCNQ2 patch conf=+
O=C(CNCc1ccccc1)Nc1ccc(Cl)cc1	-	0	-	-	-
CCOC(=O)c1c(-c2ccccc2)csc1NC(=O)CSc1ccccc1	0	-8.2	-38%	-27%	0	KCNQ2 patch conf=0
COc1cc2c(cc1OC)CN(CC(=O)Nc1cccc(C)c1)CC2	-	0	-	-	-
O=C(CCCCN1CCCCC1)c1ccccc1	0	0	-	-	-
Clc1ccccc1C(c1ccccc1)(c1ccccc1)n1ccnc1	0	-7.6	-36%	-30%	-24%	KCNQ2 patch conf=0
CC1CN(C(=O)CCC(=O)N2CCOCC2)c2ccccc2O1 (centres undefined)	0	0	-	-	-
CC(C)(C)c1cc(C(c2cccnc2)N2CCN(CCO)CC2)cc(C(C)(C)C)c1O (centres undefined)	0	-9.2	-26%	0	0	KCNQ2 patch conf=0

Screening results (PubChem)
